Among all 1,300 compounds or so, about 270 (21%) were called active. No rule for the calls is given here. A selection follows. Where a call stands in place of a potency, no number is given. Potency and affinity values are given separately.
Assay: cytotoxicity in parental SK-MEL-5 melanoma cells – cell-based, CellTiter-Glo, cherry-picked, set 3, orthogonal assay for MITF inhibitor project, dose response (AID 493240)
Conditions: SK-MEL-5 viability, ATP luminescence (CellTiter-Glo), 24 h; series mostly up to 35 µM
For `O=C(/C=C/c1ccc2c(c1)OCCO2)c1ccccc1`, the outcome was “inactive”.
With `COc1cccc(/C=C/C(=O)c2ccc3c(c2)OCCO3)c1OC` the outcome was “inactive”.
In the case of `O=C(Nc1nc2ccsc2c(=O)s1)C1CCC1`, the outcome is reported as “inactive”.
With `O=C(Nc1ccccc1Cl)c1cc(=O)c2ccccc2o1` the outcome was “inactive”.
In the case of `Cc1ccc(-c2noc(CN3CCCCC3)n2)cc1`, the outcome is reported as “inactive”.
For `Cc1cc(C)c2c(N)c(C(=O)N/N=C/c3cccnc3)sc2n1`, the outcome was “inactive”.
With `Cc1nc2ccc(NC(=O)c3ccco3)cc2nc1C` the outcome was “inactive”.
In the case of `COc1cccc(/C=N/NC(=O)c2cccs2)c1`, the outcome is reported as “inactive”.
For `CC1Cc2cc(-c3csc(N)n3)ccc2O1` (stereo unspecified), the outcome was “inactive”.
In the case of `CCCCOc1ccc(-c2ncc([N+](=O)[O-])cn2)cc1`, the outcome is reported as “inactive”.
With `COC(=O)CSC1=C(C#N)C(=O)NC(c2ccccc2)S1` (stereo unspecified) the outcome was “inactive”.
In the case of `COc1nc(NC2CCCCC2)nc(NC(C)(C)C)n1`, the outcome is reported as “inactive”.
For `Cc1ccc2nc(Cc3ccc(N)cc3)oc2c1`, the outcome was “inactive”.
In the case of `Cc1nc(NC(=O)/C=C/c2ccccc2)n[nH]1`, the outcome is reported as “inactive”.
With `CCCc1ccc(-c2ccc(/C=C/C(=O)O)cc2)nc1` the outcome was “inactive”.
For `[2H]C(CCOS(N)(=O)=O)c1ccc(C(C)(C)C)cc1` (stereo unspecified), the outcome was “inactive”.
In the case of `CC(=O)N(C1CC(C)C(C#N)(C#N)C1(C#N)C#N)N(C)C` (stereo unspecified), the outcome is reported as “inactive”.
For `Cc1cccnc1NC(=O)NC(=O)c1ccc(C(C)(C)C)s1`, the outcome was “inactive”.
In the case of `O=C(CC(=O)c1ccccc1)Nc1ccccn1`, the outcome is reported as “inactive”.
In the case of `COc1ccc(NC(=O)c2cc3ccccc3oc2=O)c(OC)c1`, the outcome is reported as “inactive”.
In the case of `NNC(=O)Cn1c(SCc2ccccc2)nc2ccccc21`, the outcome is reported as “inactive”.
With `CCCCOc1ccc(-c2nnn(C(C)(C)C(=O)OC)n2)cc1` the outcome was “inactive”.
For `CCSc1nnc(NC(=O)C2CCCCC2)s1`, the outcome was “inactive”.
In the case of `COCc1cc(C)nc2sc(C(=O)Nc3ccc(OC)cc3)c(N)c12`, the outcome is reported as “inactive”.
In the case of `CCN(CC)c1ccc(/C=N/NC(=O)c2cccc(S(=O)(=O)N3CCOCC3)c2)c(O)c1`, the outcome is reported as “inactive”.
For `O=C(N/N=C\c1ccc([N+](=O)[O-])o1)C1COc2ccccc2O1` (stereo unspecified), the outcome was “inactive”.
With `Clc1ccc(-c2noc(CN3CCOCC3)n2)cc1` the outcome was “inactive”.
With `COc1ccc(-c2cc(-c3ccccc3)c(C#N)c(S(C)=O)n2)cc1` (stereo unspecified) the outcome was “inactive”.
With `COc1ccc(-c2nc3n(c2C)Cc2ccccc2-3)cc1` the outcome was “inactive”.
With `CC(C)(C)c1ccc(C(=O)Nc2sc3c(c2C(=O)O)CCC3)cc1` the outcome was “inactive”.
In the case of `Cc1ccc(-n2ncc3c(SCC(N)=O)ncnc32)cc1C`, the outcome is reported as “inactive”.
With `CC(/C=C1\SC(=O)N(CCCC(=O)O)C1=O)=C\c1ccccc1` the outcome was “inactive”.
With `Cc1cc(C)n(CCC(=O)N/N=C/c2c(O)ccc3ccccc23)n1` the outcome was “inactive”.
In the case of `COc1ccc2nc(N3CCN(C(=O)c4ccc([N+](=O)[O-])o4)CC3)sc2c1`, the outcome is reported as “inactive”.
In the case of `Cc1cccc(NC(=O)CNC(=O)Cn2ncc(Cl)c(Cl)c2=O)c1C`, the outcome is reported as “inactive”.
For `C/C(=N\Nc1nccnc1Cl)c1ccc(O)c(C)c1`, the outcome was “inactive”.
In the case of `CCOC(=O)c1c(C)[nH]c(C)c1C(=O)COC(=O)c1ccc([N+](=O)[O-])s1`, the outcome is reported as “inactive”.
With `O=C(c1ccc([N+](=O)[O-])s1)N1CCCc2ccccc21` the outcome was “inactive”.
For `CCOC(=O)C(=Cc1ccc(-n2ccnc2)cc1)C(=O)OCC`, the outcome was “inactive”.
For `NC(=O)C1CCN(C2=C(NS(=O)(=O)c3ccc(Br)cc3)C(=O)c3ccccc3C2=O)CC1`, the outcome was “inactive”.
With `Cc1ccc(C(CNS(=O)(=O)c2ccc(Br)cc2)N2CCN(C)CC2)cc1` (stereo unspecified) the outcome was “inactive”.
For `Cc1cc(N2CCOCC2)ccc1/C=C\[N+](=O)[O-]`, the outcome was “inactive”.
With `COc1cc2c(c(OC)c1OC)-c1ccc(N(C)CC(OC)OC)c(=O)cc1[C@@H](NC(C)=O)CC2` the outcome was “inactive”.
In the case of `Nc1ccc2c(c1)OC1(CCCC1)O2`, the outcome is reported as “inactive”.
For `COc1cc(OC)cc(C(=O)N[C@H](C(=O)Nc2nc3ccccc3[nH]2)C(C)C)c1`, the outcome was “inactive”.
With `Oc1c(CN2CCCC2)cc(COCc2ccccc2)c2cccnc12` the outcome was “inactive”.
With `CN(C)C1CCN(Cc2cc(COCc3ccccc3)c3cccnc3c2O)C1` (stereo unspecified) the outcome was “inactive”.
For `COc1cccc(NC(=O)c2cc3c(=O)n4ccccc4nc3n(CC(C)C)c2=N)c1`, the outcome was “inactive”.
With `Cc1ccc(NC(=O)c2cc3cccc([N+](=O)[O-])c3[nH]2)cc1` the outcome was “inactive”.
With `CCN=c1scc(-c2ccco2)n1/N=C/c1ccc(O)cc1` the outcome was “inactive”.
For `CC(C)CC(=O)/C=C/n1c(=S)oc2ccccc21`, the outcome was “inactive”.
For `CCC(=O)Nc1cc2nn(-c3ccc(C)cc3)nc2cc1C`, the outcome was “inactive”.
For `Cc1cc(N2CCOCC2)n2ncc(-c3ccccc3Cl)c2n1`, the outcome was “inactive”.
In the case of `O=C(CCl)N(Cc1cc(=O)[nH]c2ccccc12)c1ccccc1`, the outcome is reported as “inactive”.
With `CCNc1nc(N)c(C(=O)c2ccc(Cl)s2)s1` the outcome was “inactive”.
For `CN(C)c1ccc(CNc2ccccn2)cc1`, the outcome was “inactive”.
In the case of `CN(C)c1ccc(NC(=S)c2ccccn2)cc1`, the outcome is reported as “inactive”.
With `O=C1c2ccccc2C(=O)c2c1ncn2-c1ccccc1` the outcome was “inactive”.
With `Cc1c(/C=C/C(=O)c2ccc(Cl)s2)cnn1C` the outcome was “inactive”.
For `CC1CN(N=Cc2ccc([N+](=O)[O-])o2)C(=N)O1` (stereo unspecified), the outcome was “inactive”.
For `C#Cc1cccc(NC(=O)CSc2nnc(-c3ccc(C(F)(F)F)cn3)o2)c1`, the outcome was “inactive”.
For `Cc1nc(NCCOc2ccccc2)sc1C(=O)Nc1ccccc1`, the outcome was “inactive”.
With `COc1ccc(NC(=O)c2cc(-c3ccccc3Cl)on2)cc1` the outcome was “inactive”.
In the case of `CCOC(=O)c1cnc2c(ccc3ccccc32)c1N`, the outcome is reported as “inactive”.
In the case of `CCOC(=O)c1sc(-c2ccccc2)cc1N`, the outcome is reported as “inactive”.
With `Cc1cc(/C(N)=N/OC(=O)Nc2ccc(Cl)cc2)no1` the outcome was “inactive”.
In the case of `COc1ccc(NCc2nc3ccccc3n2C)cc1`, the outcome is reported as “inactive”.
With `CC(=O)c1cccc(Nc2nc(-c3cccnc3)cs2)c1` the outcome was “inactive”.
In the case of `CC(C)N1C/C(=C/c2cccnc2)C(=O)/C(=C/c2cccnc2)C1`, the outcome is reported as “inactive”.
For `CN1C/C(=C/c2cccnc2)C(=O)/C(=C/c2cccnc2)C1`, the outcome was “inactive”.
For `C=CCn1c(C)cc(C(=O)Cn2ncc(Cl)c(Cl)c2=O)c1C`, the outcome was “inactive”.
With `O=C(NC1=NCCS1)C1COc2ccccc2O1` (stereo unspecified) the outcome was “inactive”.
In the case of `CCC1CCCCN1CCCNC(=O)c1cn(CC)c2ccc(S(=O)(=O)N(C)C3CCCCC3)cc2c1=O` (stereo unspecified), the outcome is reported as “inactive”.
With `COc1c(C)cccc1C(=O)Nc1ccc(N2CCN(S(C)(=O)=O)CC2)cc1` the outcome was “inactive”.
In the case of `COc1cc2ccccc2cc1C(=O)Nc1ccc(N2CCN(C)CC2)cc1`, the outcome is reported as “inactive”.
With `Cc1c(C(=O)N(CCO)Cc2ccccc2)oc2c(F)cccc12` the outcome was “inactive”.

— PubChem BioAssay AID493240 (Broad Institute, 2011)
